# Measured values taken from PubChem BioAssay (Tox21).
# Inconclusive results are not listed. A call without a number means that no potency is given here. The source made the active and inactive calls. Unless noted, calls follow the shape of the full dose curve.
# Columns and labels:
# [1] = qHTS assay to identify small molecule antagonists of the peroxisome proliferator-activated receptor delta (PPARd) signaling pathway - cell viability counter screen (AID 743213; active = well fitted curve in the direction sought with a large enough effect in the repeat runs; an effect the other way counts as inactive or inconclusive; also: nearly all actives have a fitted effect of over 50% in size)
# Summary of the method: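 HEK293H cells with the PPARd UAS-bla reporter, co-treated 17 h at 37 C with compounds and L165041 (300 nM final), were lysed with CellTiter-Glo. Luminescence indicated viable cell content.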
# [2] = target: Peroxisome proliferator-activated receptor delta (Homo sapiens) (UniProt Q03181); assay: qHTS assay to identify small molecule antagonists of the peroxisome proliferator-activated receptor delta (PPARd) signaling pathway (AID 743215; active = well fitted inhibition curve with a large enough effect in the signal ratio in the repeat runs, not every such curve was filed as active; the % refers to the signal ratio;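 also: cells stimulated with agonist L165041 at 300 nM final during compound exposure; series mostly up to about 62 µM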)
# Summary of the method: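 Plated HEK293H PPARd-bla cells rested 5 h at 37 C and 5% CO2. Compound, then agonist L165041 at 300 nM final, was added; 17 h at 37 C followed. Substrate loading, 2 h room temperature, fluorescence measured.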
# [3] = target: Bile acid receptor (Homo sapiens) (UniProt Q96RI1); assay: qHTS assay to identify small molecule antagonists of the farnesoid-X-receptor (FXR) signaling pathway (AID 743217; active = well fitted inhibition curve with a large enough effect in the signal ratio in the repeat runs, not every such curve was filed as active; the % refers to the signal ratio)
# Summary of the method: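 Screen of the Tox21 10K library in quantitative HTS format using FXR-UAS-bla HEK 293T reporter cells. Agonist chenodeoxycholic acid, 50 uM final, added with compounds; 16 h incubation at 37 °C; beta-lactamase FRET fluorescence measured.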
# [4] = qHTS assay to identify small molecule agonists of the farnesoid-X-receptor (FXR) signaling pathway - cell viability counter screen (AID 743218; active = well fitted curve in the direction sought with a large enough effect in the repeat runs; an effect the other way counts as inactive or inconclusive; also: nearly all actives have a fitted effect of over 45% in size)
# Summary of the method: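 Viability of FXR-bla HEK 293T cells is measured by ATP-based CellTiter-Glo luminescence following 16 h compound treatment at 37 C and a prior 2 h room-temperature beta-lactamase substrate step.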
# [5] = target: Bile acid receptor (Homo sapiens) (UniProt Q96RI1); assay: qHTS assay to identify small molecule agonists of the farnesoid-X-receptor (FXR) signaling pathway (AID 743220; active = well fitted activation curve with a large enough effect in the signal ratio in the repeat runs, not every such curve was filed as active; the % refers to the signal ratio)
# Summary of the method: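 FXR-UAS-bla HEK 293T cells carrying a UAS-driven beta-lactamase reporter were plated for 5 h at 37C/5% CO2, then exposed to DMSO-dissolved Tox21 10K compounds for 16 h at 37C. A LiveBLAzer B/G FRET substrate was loaded for 2 h at room temperature before fluorescence reading.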
# [6] = qHTS assay to identify small molecule antagonists of the farnesoid-X-receptor (FXR) signaling pathway - cell viability counter screen (AID 743221; active = well fitted cell-killing curve with a large enough effect in the repeat runs, not every such curve was filed as active; also: nearly all actives have a fitted effect of over 50% in size)
# Summary of the method: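 Quantitative HTS of the Tox21 10K library run in parallel with the beta-lactamase reporter read. HEK 293T cells carrying a UAS-driven bla reporter got compound and 50 uM CDCA (final) for 16 h; ATP-based luminescence followed.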
# [7] = target: Vitamin D3 receptor (Homo sapiens) (UniProt P11473); assay: qHTS assay to identify small molecule agonists of the vitamin D receptor (VDR) signaling pathway (AID 743222)
# Summary of the method: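 Fluorescence from cleaved LiveBLAzer B/G FRET substrate served as readout. VDR-bla cells had been treated 16 h at 37C with test compounds in DMSO, following a 4 h settling period, and substrate was loaded for 2 h at RT.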
# [8] = qHTS assay to identify small molecule agonists of the vitamin D receptor (VDR) signaling pathway - cell viability counter screen (AID 743224; active = well fitted curve in the direction sought with a large enough effect in the repeat runs; an effect the other way counts as inactive or inconclusive; also: series mostly up to about 63 µM; nearly all actives have a fitted effect of over 50% in size)
# Summary of the method: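 Compounds were pin-transferred onto VDR-bla cells plated 4 h earlier; following 16 h incubation at 37C, cell viability was quantified by CellTiter-Glo luminescence after 30 min at room temperature.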
# [9] = qHTS assay to identify small molecule antagonists of the vitamin D receptor (VDR) signaling pathway - cell viability counter screen (AID 743225; active = well fitted curve in the direction sought with a large enough effect in the repeat runs; an effect the other way counts as inactive or inconclusive; also: nearly all actives have a fitted effect of over 50% in size)
# Summary of the method: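 Cells (VDR-UAS-bla HEK 293T) are plated, rested 4 h at 37C, dosed with compound and 3 nM final 1-alpha,25-dihydroxy vitamin D3, and incubated 16 h. Viability is taken from CellTiter-Glo luminescence in the reporter wells.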
# [10] = qHTS assay to identify small molecule agonists of the NFkB signaling pathway (AID 1159509; active = well fitted curve in the direction sought with a large enough effect in the signal ratio in the repeat runs, not every such curve was filed as active; the % refers to the signal ratio; also: series mostly up to about 61 µM)
# Summary of the method: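 Agonist activity was read as beta-lactamase-driven FRET change (460 and 530 nm emission, 405 nm excitation) following 1.5 hr substrate loading at room temperature. Beforehand, ME-180 NFkB-bla reporter cells were treated with compounds for 5 hr at 37 C.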
# [11] = qHTS assay to identify small molecule agonists of the NFkB signaling pathway - cell viability counter screen (AID 1159515); also: series mostly up to about 61 µM; nearly all actives have a fitted effect of over 55% in size
# Summary of the method: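 Parallel cytotoxicity counter screen in ME-180 cells carrying an NFkB-response-element beta-lactamase reporter, 2,000 cells/well. Compound exposure lasted 5 hr at 37 C, 5% CO2. Cell viability was quantified by CellTiter-Glo luminescence.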
# [12] = qHTS assay to identify small molecule agonists of the endoplasmic reticulum stress response signaling pathway (AID 1159516; active = well fitted activation curve with a large enough effect in the signal ratio in the repeat runs, not every such curve was filed as active; the % refers to the signal ratio)
# Summary of the method: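 Using a HeLa line with an ESRE-driven beta-lactamase gene, agonist activity was measured by FRET substrate fluorescence (460 and 530 nm emission) after cells were treated with compounds for 5 hr at 37 C and 5% CO2.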
# [13] = qHTS assay to identify small molecule agonists of the endoplasmic reticulum stress response signaling pathway - cell viability counter screen (AID 1159517)
# Summary of the method: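 Cpd-treated ESRE-bla HeLa (5 hr, 37 C) → LiveBLAzer 2 hr RT → CellTiter-Glo 30 min RT → luminescence.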
# [14] = qHTS assay to identify small molecule antagonists of the retinoid-related orphan receptor gamma (ROR-gamma) signaling pathway - cell viability counter screen (AID 1159520; active = well fitted curve in the direction sought with a large enough effect in the repeat runs; an effect the other way counts as inactive or inconclusive; also: nearly all actives have a fitted effect of over 50% in size)
# Summary of the method: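 Tet-on ROR gamma CHO cells (1,000/well) were plated 4 hr, given compounds in DMSO for 2 hr at 37 C, then induced with 1 uM final doxycycline for 16 hr. Viability was read as ATP by CellTiter-Glo luminescence after 30 min.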
# [15] = target: Nuclear receptor ROR-gamma (Homo sapiens) (UniProt P51449); assay: qHTS assay to identify small molecule antagonists of the retinoid-related orphan receptor gamma (ROR-gamma) signaling pathway (AID 1159521; active = well fitted curve in the direction sought with a large enough effect in the repeat runs; an effect the other way counts as inactive or inconclusive)
# Summary of the method: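 RORγ antagonism is scored from reduced reporter luminescence in Tet-on CHO cells. Induction used 1 uM final doxycycline hyclate for 16 h at 37 C, following a 2 h compound exposure.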
# [16] = qHTS assay to identify small molecule agonists of the AP-1 signaling pathway - cell viability counter screen (AID 1159525); also: nearly all actives have a fitted effect of over 55% in size
# Summary of the method: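 Each titration point was normalised to DMSO and tetra n-octyl ammonium bromide controls. The read was Cell Titer Glo luminescence after 30 min at RT, following 5 h compound exposure of ME-180 AP-1-bla cells at 37 °C.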
# [17] = qHTS assay to identify small molecule agonists of the AP-1 signaling pathway (AID 1159526)
# [18] = target: Retinoic acid receptor RXR-alpha (Homo sapiens) (UniProt P19793); assay: qHTS assay to identify small molecule agonists of the RXR signaling pathway (AID 1159527); also: nearly all actives have a fitted effect of over 35% in size; also: potency is read from the fitted curve at half-maximal effect
# Summary of the method: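 qHTS of the Tox21 10K library in GeneBLAzer RXR-alpha HEK 293T cells carrying a beta-lactamase reporter […]; 16 hr treatment, 9-cis retinoic acid as agonist control, FRET read-out.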
# [19] = target: Vitamin D3 receptor (Homo sapiens) (UniProt P11473); assay: qHTS assay to identify small molecule antagonists of the vitamin D receptor (VDR) signaling pathway (AID 743223; active = well fitted inhibition curve with a large enough effect in the signal ratio in the repeat runs, not every such curve was filed as active; the % refers to the signal ratio)
# Summary of the method: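 Fluorescence from LiveBLAzer B/G FRET substrate, read after 2 h at room temperature, reflects beta-lactamase reporter activity in VDR-bla cells treated 16 h at 37C with compounds and agonist 1alpha,25-dihydroxyvitamin D3 (3 nM final).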
# Chain of Retinoic acid receptor RXR-alpha (Homo sapiens) (P19793 whole entry, looked up): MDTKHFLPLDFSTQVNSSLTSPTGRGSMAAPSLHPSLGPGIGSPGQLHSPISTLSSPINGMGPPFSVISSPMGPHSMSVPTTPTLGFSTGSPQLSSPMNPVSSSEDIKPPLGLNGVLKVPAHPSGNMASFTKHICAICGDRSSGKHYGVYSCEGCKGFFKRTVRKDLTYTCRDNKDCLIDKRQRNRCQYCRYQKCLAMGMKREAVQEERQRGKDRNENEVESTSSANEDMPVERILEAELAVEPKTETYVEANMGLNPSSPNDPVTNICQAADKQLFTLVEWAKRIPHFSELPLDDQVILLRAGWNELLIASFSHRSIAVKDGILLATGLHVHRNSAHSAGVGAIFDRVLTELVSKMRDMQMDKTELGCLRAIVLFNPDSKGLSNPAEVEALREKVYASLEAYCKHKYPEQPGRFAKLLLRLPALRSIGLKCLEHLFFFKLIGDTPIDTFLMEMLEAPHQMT
# Chain of Vitamin D3 receptor (Homo sapiens) (P11473 whole entry, looked up): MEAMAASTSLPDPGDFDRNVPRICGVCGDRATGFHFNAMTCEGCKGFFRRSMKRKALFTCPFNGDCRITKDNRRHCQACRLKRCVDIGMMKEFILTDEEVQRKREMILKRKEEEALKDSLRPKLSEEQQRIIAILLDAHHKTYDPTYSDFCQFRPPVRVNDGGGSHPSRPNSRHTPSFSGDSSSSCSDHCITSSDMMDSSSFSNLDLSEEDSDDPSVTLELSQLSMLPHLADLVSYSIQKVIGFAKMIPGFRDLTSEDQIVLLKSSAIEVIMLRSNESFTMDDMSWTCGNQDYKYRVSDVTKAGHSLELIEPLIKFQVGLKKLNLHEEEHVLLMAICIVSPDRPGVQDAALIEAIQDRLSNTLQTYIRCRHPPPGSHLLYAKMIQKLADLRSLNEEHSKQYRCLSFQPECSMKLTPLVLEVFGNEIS
# Chain of Peroxisome proliferator-activated receptor delta (Homo sapiens) (Q03181 whole entry, looked up): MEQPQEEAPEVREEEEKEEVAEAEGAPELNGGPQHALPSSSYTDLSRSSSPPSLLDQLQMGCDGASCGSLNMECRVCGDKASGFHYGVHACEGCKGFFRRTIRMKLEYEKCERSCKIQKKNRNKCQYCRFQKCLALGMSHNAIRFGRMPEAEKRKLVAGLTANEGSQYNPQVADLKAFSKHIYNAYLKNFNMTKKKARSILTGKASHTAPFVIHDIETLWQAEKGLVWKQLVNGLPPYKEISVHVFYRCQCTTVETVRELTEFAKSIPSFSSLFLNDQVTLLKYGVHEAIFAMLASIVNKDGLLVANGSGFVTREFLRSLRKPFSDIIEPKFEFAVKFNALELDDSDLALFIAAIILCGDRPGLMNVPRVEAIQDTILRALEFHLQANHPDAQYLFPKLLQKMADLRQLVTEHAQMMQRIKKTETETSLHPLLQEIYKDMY
# Chain of Bile acid receptor (Homo sapiens) (Q96RI1 whole entry, looked up): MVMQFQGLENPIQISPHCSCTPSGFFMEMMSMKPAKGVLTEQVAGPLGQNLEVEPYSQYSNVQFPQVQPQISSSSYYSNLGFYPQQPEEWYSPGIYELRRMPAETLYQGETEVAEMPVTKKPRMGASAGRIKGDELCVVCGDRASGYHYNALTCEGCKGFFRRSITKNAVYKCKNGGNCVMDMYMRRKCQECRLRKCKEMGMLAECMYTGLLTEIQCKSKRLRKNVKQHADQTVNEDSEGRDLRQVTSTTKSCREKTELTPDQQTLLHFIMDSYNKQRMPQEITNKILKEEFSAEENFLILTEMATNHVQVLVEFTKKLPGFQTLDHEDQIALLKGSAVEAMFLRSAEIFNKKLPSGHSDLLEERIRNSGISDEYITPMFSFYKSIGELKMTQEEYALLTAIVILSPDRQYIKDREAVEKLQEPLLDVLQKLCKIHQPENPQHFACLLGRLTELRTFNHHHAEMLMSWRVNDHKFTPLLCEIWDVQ
Structure (SMILES),Potency [1],Potency [2],outcome [3],Potency [4],outcome [5],Potency [6],outcome [7],Potency [8],Potency [9],outcome [10],outcome [11],outcome [12],Potency [13],Potency [14],Potency [15],Potency [16],outcome [17],Potency [18],outcome [19]
Clc1ccc(C(Cl)(Cl)Cl)cn1,inactive,inactive,inactive,inactive,inactive,inactive,inactive,inactive,inactive,inactive,inactive,inactive,inactive,inactive,inactive,inactive,inactive,inactive,–
CCCC(C)C1(CC)C(=O)N=C(S)NC1=O (stereo not given),inactive,–,–,inactive,–,inactive,inactive,inactive,inactive,inactive,inactive,inactive,inactive,inactive,inactive,inactive,inactive,inactive,inactive
C/C(=N\NC(=O)Nc1cc(F)cc(F)c1)c1ncccc1C(=O)O,inactive,–,inactive,–,inactive,inactive,inactive,inactive,inactive,inactive,inactive,inactive,inactive,inactive,inactive,inactive,inactive,inactive,inactive
O=C(Cl)/C=C/C(=O)Cl,inactive,inactive,inactive,inactive,inactive,inactive,inactive,inactive,inactive,inactive,inactive,inactive,inactive,inactive,inactive,inactive,inactive,inactive,–
CC(Cc1ccccc1)NCCCCl (stereo not given),inactive,inactive,inactive,inactive,inactive,inactive,inactive,inactive,inactive,inactive,inactive,inactive,inactive,inactive,inactive,inactive,inactive,inactive,inactive
N#CC(Br)(Br)C(N)=O,inactive,–,–,–,–,inactive,inactive,inactive,inactive,inactive,inactive,inactive,inactive,inactive,inactive,inactive,inactive,1550 nM (active),–
CCCCCCCCBr,inactive,–,inactive,inactive,inactive,inactive,inactive,inactive,inactive,inactive,inactive,inactive,inactive,inactive,inactive,inactive,inactive,inactive,inactive
CCOC(=O)COc1ccc(Cl)cc1Cl,inactive,inactive,–,inactive,–,inactive,–,inactive,inactive,inactive,inactive,inactive,inactive,inactive,inactive,inactive,inactive,inactive,–
